Assay outcomes (PubChem BioAssay)
Sampled rows, rich in hits. Any-hit rate of the full collection: about 6.8%.
Abs 340nm: compounds absorbing at 340 nm; compound absorbance at 340 nm, fold over control; fold change at 10 µM; 65,000 tested, under 10 active; AID 708;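 active = at 10 µM dose, initial 340 nm absorbance at least 2 fold that of control wells; inactive = change under 2 fold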;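 also: initial absorbance extrapolated from kinetic A340 decline of NADH oxidation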
NADH enzymes: inhibition of NAD/NADH coupling enzymes, library profiling; AID 774; coupled PK/LDH NADH assays, four targets; IC50, µM (titrated, usually from 10 µM); 65,000 tested, 0.02% active;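 active = single-dose screening hits from any of four coupled enzyme assays that gave an IC50 when retested across doses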;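 also: the DPM-DC format reads NADH fluorescence rather than 340 nm absorbance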
MK inhibit: inhibitors of Streptococcus pneumoniae mevalonate kinase; purified MK, PK/LDH-coupled NADH absorbance 340 nm; inhibition, % at 10 µM; 65,000 tested, 0.48% active;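 active = ranked among the strongest by inhibition in the single 10 µM screen, a fixed top-ranked set picked for dose follow-up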
Autofluor 339: intrinsic fluorescence of library compounds, ex339/em460 – biochemical, MLSMR library, data from DPM-DC assay, artefact control, profiling panel | AID 709 | compound autofluorescence, ex339/em460 nm, NADH buffer; active compounds read high; 1 = no-compound wells, NADH background | fluorescence fold increase at 10 µM | 65,000 tested, 5.5% active;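 active = at 10 µM, mean starting fluorescence two-fold or more over control wells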;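 also: signal is the first read of a kinetic run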
Spn DPM-DC inh: S. pneumoniae DPM-DC inhibition; purified DPM-DC, PK/LDH coupled NADH fluorescence; calls only at 10 µM; 65,000 tested, 0.49% active;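 active = the 320 compounds with the highest percent inhibition in the single-dose primary screen, excluding strongly autofluorescent ones, cut at about 32% in these data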;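 also: kinetic rate of NADH fluorescence loss reporting ADP formed by the decarboxylase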
PMK inhibit: blocks S. pneumoniae phosphomevalonate kinase | inhibition, % at 10 µM | purified PMK, PK/LDH-coupled NADH absorbance 340 nm | 65,000 tested, 0.49% active;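 active = top-ranked compounds by inhibition in the single 10 µM screen, taking a fixed number of the strongest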
Numbers stand for hits; - = inactive; . = no result shown; + = active, no number.

SMILES | Abs 340nm | NADH enzymes | MK inhibit | Autofluor 339 | Spn DPM-DC inh | PMK inhibit
Cc1nc2c3c(-c4ccccc4)nc(N4CCOCC4)nc3nn2c(C)c1CCC(=O)O | - | - | - | 3.7 | - | -
COc1ccc(-n2cnnc2SCc2csc(-c3ccccc3)n2)cc1 | - | - | - | - | - | -
COc1ccc(Cn2c(C)nc3oc4cc(OC)ccc4c(=O)c3c2=O)cc1 | - | - | - | - | - | -
O=C1CC(NCc2ccc3c(c2)OCO3)C(=O)N1Cc1ccc2c(c1)OCO2 (centres undefined) | - | - | - | - | - | -
Cc1cc(C)n2cc(CSc3nc4cc(Cl)ccc4o3)nc2n1 | - | - | - | 2.1 | - | -
Cc1ccc2nc(-c3ccccn3)oc2c1 | - | - | - | 3 | - | -
NC(=O)c1ccccc1NS(=O)(=O)Cc1ccc(Cl)cc1 | - | - | - | 3.92 | . | -
COc1ccc(NC(=O)c2oc3ccccc3c2NC(=O)c2ccc(OC)c(OC)c2)c(OC)c1 | - | - | - | 5.05 | . | -
CC1CCc2c(C(=O)N3CCN(S(=O)(=O)c4cccs4)CC3)csc2C1 (centres undefined) | - | - | - | - | - | -
COc1ccc(NC(=O)COc2ccccc2)c(OC)c1 | - | - | - | - | - | -
C=CCn1c(COc2ccc(CC)cc2)nnc1SC/C(O)=C(\C#N)c1nc2ccccc2[nH]1 | - | - | - | - | - | -
O=c1[nH]c2cc3c(cc2cc1CN(Cc1nnnn1CC1CCCO1)C1CCCCC1)OCO3 (centres undefined) | - | - | - | - | - | -
COC(=O)CSc1ncc(C#N)c(N)n1 | - | - | - | - | - | -
CCOCCCn1c(=N)c(C(=O)NCCN2CCOCC2)cc2c(=O)n3cccc(C)c3nc21 | - | - | - | 5.2 | . | -
Cc1csc(NC(=O)CSc2nnc(Cn3c(=O)sc4ccccc43)n2-c2ccccc2)n1 | - | - | - | - | - | -
C(=N\c1nccs1)/c1cccnc1 | - | - | - | - | - | -
Cc1cc(C)n2cc(CSc3nnnn3C)nc2n1 | - | - | - | 2.6 | . | -
COc1cccc(/C=N\n2c(C)nnc2C)c1OC | - | - | - | - | + | -
CCc1cc2c(=O)c(-c3nc4ccccc4n3C)c(C)oc2c(CN2CCN(CCO)CC2)c1O | - | - | - | 2.2 | . | -
O=C(COC(=O)c1ccccc1NC(=O)c1ccco1)NCCC1=CCCCC1 | - | - | - | 2.03 | . | -
CCN(CC)c1nc(N2CCOCC2)c(C#N)c2c1CN(C)CC2 | - | - | - | - | - | -
COc1nc(-c2ccccc2)ccc1-c1noc(-c2cccs2)n1 | - | - | - | 2.2 | - | -
Cc1cccn2c(=O)c3cc(C#N)c(=N)n(Cc4ccncc4)c3nc12 | - | - | - | - | - | -
CCn1nnc(NC(=O)c2cccc(-c3cc4ccccc4oc3=O)c2)n1 | - | - | 67 | 3.9 | . | -
COc1ccc(-c2cc(C(F)F)n3ncc(C(=O)N4CCSCC4)c3n2)cc1 | - | - | - | 3.5 | . | -
SMILES | Abs 340nm | NADH enzymes | MK inhibit | Autofluor 339 | Spn DPM-DC inh | PMK inhibit
Cc1cc2n(n1)C(c1cn(-c3ccccc3)nc1C)Nc1ccccc1-2 (centres undefined) | - | - | - | 2.1 | - | -
COCCn1nnnc1C(c1ccc(OC)c(OC)c1)N1CCN(c2nc3ccccc3s2)CC1 (centres undefined) | - | - | - | - | - | .
CCOC(=O)N1CCN(C(=O)c2cc3cc(Br)ccc3oc2=O)CC1 | - | - | - | - | - | -
Cc1ccccc1NC(=O)c1nc[nH]c1C(=O)NCc1ccccc1 | - | - | - | - | - | -
Cc1cc(NC(=O)C2CCC2)n(-c2ccccn2)n1 | - | - | - | - | - | -
COc1ccccc1N1CCN(CCc2n[nH]c(=S)n2-c2ccccc2)CC1 | - | - | 46 | - | - | -
COc1cccc2c(=O)c(C(=O)NCc3cccs3)c[nH]c12 | - | - | - | 3.73 | . | -
CC1(C)Cc2c(C#N)c(NCCCO)nc(-c3ccccc3)c2CO1 | - | - | - | 2.09 | . | -
O=C(Nc1ccc2nsnc2c1)c1ccc2c(c1)OCO2 | - | - | - | - | - | -
COc1ccc(C2C(C(N)=O)=C(C)Nc3nc(-c4ccccc4Cl)nn32)c(OC)c1 (centres undefined) | - | - | - | - | - | -
Cn1nc(-c2ccc(Cl)cc2)c2cc(C(=O)NC3CC3)sc21 | - | - | - | 2.1 | . | -
